# Tests used:
# Conditions in all cases: concentration: 1 μM, replicates: in singlicate; n = 1
# PAK2 = system: PAK2
# PAK3 = system: PAK3
# PAK4 = system: PAK4
# PAK6 = system: PAK6
# PAK7 = system: PAK7
# PCTK1 = system: T1, PCTK1
# T1 construct: gene CDK16
# PCTK2 = system: T2, PCTK2
# T2 construct: gene CDK17
# PCTK3 = system: T3, PCTK3
# T3 construct: gene CDK18
# PDGFRA = system: PDGFRA
# PDGFRB = system: PDGFRB
# 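Further: KINOMEscan kinase panel screen.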
SMILES,%Inh (PAK2) [%],%Inh (PAK3) [%],%Inh (PAK4) [%],%Inh (PAK6) [%],%Inh (PAK7) [%],%Inh (PCTK1) [%],%Inh (PCTK2) [%],%Inh (PCTK3) [%],%Inh (PDGFRA) [%],%Inh (PDGFRB) [%]
COc1cc(OC)cc(-c2cc3cnc(N)nc3nc2NC(=O)NC(C)(C)C)c1,0,0,0,0,9,0,0,0,0,0
COc1cc2nccc(Nc3cccc(Oc4ccccc4)c3)c2cc1OC.Cl [GW284543],0,0,0,0,4,4,0,2,22,26
CCCC(=O)Nc1n[nH]c2ncc(-c3cccc4ccccc34)cc12 [SB-642057],5,0,0,0,0,27,35,34,0,12
COc1cccc(C2=C(Nc3cccc(C(=O)O)c3)C(=O)NC2=O)c1 [SB-390770],0,25,0,0,0,0,0,0,3,0
Cc1ccc(Oc2ccc(Nc3ncnc4cc[nH]c34)cc2C)cn1,37,4,25,27,0,0,8,2,49,21
COC(=O)c1c(-c2ccccc2)c2cc(C)ccc2c(=O)n1Cc1ccccc1,20,1,0,10,0,0,0,0,42,90
COc1ccc(-c2cc3c(C)nc(N)nc3n([C@H]3CC[C@H](OCCO)CC3)c2=O)cn1,1,0,0,0,0,0,3,0,0,1
Cc1c(Cn2c(C)nn3c(=O)cc(N4CCO[C@H](C)C4)nc23)cccc1C(F)(F)F [GSK2373690],3,7,0,0,0,0,0,26,0,14
CCn1c(-c2nonc2N)nc2ccccc21 [SB-693162/GW549034],27,0,0,11,11,4,0,16,41,0
O=C(Nc1ccc2c(c1)OCO2)NC1CCN(c2ccnc(NCc3ccc(F)cc3)n2)CC1 [GSK1379859],0,14,0,0,0,0,0,0,0,12
Cc1ccccc1COc1cc(-n2cnc3cc(Cl)ccc32)sc1C(N)=O [GW813349],0,0,0,1,0,15,0,0,1,0
COc1ccc(-c2cc3c(C)nc(N)nc3n([C@H]3CC[C@H](O)CC3)c2=O)cn1,11,0,21,0,0,0,0,0,0,0
COc1cccc(C2=C(N(C)c3ccccc3)C(=O)NC2=O)c1 [SB-334865],0,1,0,0,0,0,0,0,0,7
Nc1nccc2scc(-c3ccc4c(c3)CCN4C(=O)Cc3ccccc3)c12 [GSK2576924],0,55,0,0,30,0,9,17,4,43
Cl.NS(=O)(=O)c1cccc(Nc2cc(-c3ccc(F)cc3)n[nH]2)c1 [GW824645],26,0,0,4,0,0,13,5,75,96.1
O=C(NCc1cccs1)c1cc(C(=O)c2c(Cl)cccc2Cl)c[nH]1 [GW823670],38,10,0,0,0,0,0,13,0,0
CN(C)c1cc(-c2ccc3c(N)n[nH]c3c2)nc(N)n1 [GSK2219329],0,0,0,0,15,0,0,0,0,9
Nc1ncnc2c1ncn2-c1cccc2ccccc12 [SKF-97184],56,0,0,0,0,0,100,10,0,7
